PP1 counter – blocks human PP1-alpha phosphatase, a PP5 counter-screen | P62136 | purified PP1alpha, OMFP fluorescence | inhibition, % at 6.7 µM | 0.9% of 320,000 active | AID 2235;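 active = inhibition above the mean inhibition of all tested compounds plus 3 SD, computed separately for each screening campaign, cut at about 15% in these data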
PP5 inh – blocks human protein phosphatase 5 activity | P53041 | purified PP5c, OMFP substrate fluorescence | inhibition, % at 6.7 µM | 0.18% of 320,000 active | AID 1987;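 active = inhibition above the campaign's mean inhibition across all tested compounds plus 3 SD, cut at about 9.5% in these data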;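 also: 0% = DMSO only and 100% = 100 µM cantharidin control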
Target sequence (P53041 whole entry, looked up): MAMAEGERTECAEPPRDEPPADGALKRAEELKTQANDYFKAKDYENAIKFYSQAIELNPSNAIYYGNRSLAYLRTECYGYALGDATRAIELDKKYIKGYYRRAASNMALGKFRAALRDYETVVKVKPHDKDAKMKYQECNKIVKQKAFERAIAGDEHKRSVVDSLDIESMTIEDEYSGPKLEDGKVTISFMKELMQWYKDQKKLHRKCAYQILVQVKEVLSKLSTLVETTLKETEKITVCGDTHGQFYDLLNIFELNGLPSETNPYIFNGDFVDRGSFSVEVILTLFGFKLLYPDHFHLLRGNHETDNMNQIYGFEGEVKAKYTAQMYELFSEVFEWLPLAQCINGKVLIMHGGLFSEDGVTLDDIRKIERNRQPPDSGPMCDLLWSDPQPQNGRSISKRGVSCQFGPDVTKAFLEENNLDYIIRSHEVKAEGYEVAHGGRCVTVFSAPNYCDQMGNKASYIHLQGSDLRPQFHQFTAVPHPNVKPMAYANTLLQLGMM
CSC inhib – blocks cancer stem cells; cancer stem cell-like cells viability, luminescence; inhibition, % at 7.5 µM; 1.1% of 300,000 active; AID 2717; in the data active = inhibition above about 75%; inconclusive = no clear call, values can overlap the other calls; tested in HMLE shEcad cells
Calb FLC – C. albicans growth modulation with fluconazole; C. albicans CaCi-2 (fluconazole-resistant clinical isolate) + fluconazole, Alamar Blue growth, 48 h; growth inhibition, % (test concentration not listed); 0.57% of 300,000 active;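 active = growth inhibition above about 58% in most replicates, limit read from the data, passing the limit was not always enough; inconclusive = exactly half the replicates above a set limit; inactive = most replicates below a set limit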;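 also: all wells also contain fluconazole at 8 µg/ml as a sub-toxic cotreatment; 0% = median of DMSO wells and 100% = median of geldanamycin control wells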
ALR inh – inhibitors of human sulfhydryl oxidase ALR; P55789; purified ALR, DTT oxidation, H2O2 HRP-luminol luminescence; inhibition, % (concentration not given with the values); 3.8% of 290,000 active; AID 485317;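 active = mean replicate inhibition above about 79%, with every replicate also reaching it, limit read from the data; inconclusive = only one of the two criteria met; inactive = mean below limit and not every replicate reaching it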
* marks the source's active call; other numbers are inactive results; ! = a repeat was not active. Shown are actives, neighbours in structure and some others; about 5.4% of the full set was active somewhere.

Results for CC1=C(C(=O)OCC2CCCO2)C(c2ccc(C)cc2)C2=C(CCCC2=O)N1 (stereo not drawn) ?
PP1 counter: 3; PP5 inh: 2; CSC inhib: -27; Calb FLC: -1; ALR inh: -26

What do the screens show for `COc1cc(C)c(C(=O)CC(=O)c2c(C)cc(OC)cc2C)c(C)c1`?
PP1 counter: -5; PP5 inh: -1; CSC inhib: 132*; Calb FLC: -2; ALR inh: -4

Results for Cc1cc(SCC(=O)Nc2ccc(O)cc2)n2nc(C)c(-c3ccccc3)c2n1 ?
PP1 counter: -4; PP5 inh: 3; CSC inhib: 27; Calb FLC: 4; ALR inh: 99*

Results for O=C(Nc1ccc(-c2nc3ccccc3[nH]2)cc1)c1ccc2c(c1)OCO2 ?
PP1 counter: 15*; PP5 inh: 2; CSC inhib: -9; Calb FLC: 6; ALR inh: -2

What do the screens show for `COc1ccc(N/C=C\C(=O)c2ccc(Br)cc2)cc1OC`?
PP1 counter: 2; PP5 inh: 1; CSC inhib: 4; Calb FLC: -15; ALR inh: -20

How did Cc1cc(Oc2ncccc2[N+](=O)[O-])c2cc(Cl)ccc2n1 do in these assays?
PP1 counter: 1; PP5 inh: 2; CSC inhib: 2; Calb FLC: 36; ALR inh: 97*

How did CCCN1C(=O)S/C(=C\c2ccc(N3CCOCC3)o2)C1=O do in these assays?
PP1 counter: -3; PP5 inh: -1; CSC inhib: -4; Calb FLC: 38; ALR inh: 86*

Results for O=C(Nc1ccon1)c1csc2ccccc12 ?
PP1 counter: -1; PP5 inh: 2; CSC inhib: 0; Calb FLC: -4; ALR inh: -14

How did COc1ccc2[nH]c(C(=O)O)c(CCNC(C)=O)c2c1 do in these assays?
PP1 counter: -4; PP5 inh: 3; CSC inhib: -13; Calb FLC: 1

Results for CN(C(=S)Nc1ccc(SC(F)F)cc1)c1ccc(O)cc1 ?
PP1 counter: 3; PP5 inh: 1; CSC inhib: -1; Calb FLC: 1; ALR inh: 81*

How did N#Cc1c(F)cccc1N1CCOCC1 do in these assays?
PP1 counter: -7; PP5 inh: -2; CSC inhib: -17; Calb FLC: -3

Results for Cc1ccc(N=Cc2ccc(N(C)C)cc2)cc1 ?
PP1 counter: -5; PP5 inh: 2; CSC inhib: -9; Calb FLC: -21; ALR inh: -18

How did CN(C(=O)COC(=O)COc1ccc2ccccc2c1)c1c(N)n(Cc2ccccc2)c(=O)[nH]c1=O do in these assays?
PP1 counter: 3; PP5 inh: 2; ALR inh: -21

Results for COC(=O)c1cccc(Nc2c3c(nc4ccccc24)CCC3)c1 ?
Calb FLC: 61

Results for CCc1ccc(-c2nc(CS(=O)CC(=O)NCc3ccco3)c(C)o2)cc1 (stereo not drawn) ?
PP1 counter: 0; PP5 inh: 1; CSC inhib: -12; Calb FLC: -12; ALR inh: 99*

How did Cc1ccccc1NC(=O)CSc1nnc(C)c2ccccc12 do in these assays?
PP1 counter: 5; PP5 inh: 2; CSC inhib: -10; Calb FLC: -12; ALR inh: 96*

How did Cc1ccc2nc(-c3ccccn3)c(NC3CCCC3)n2c1 do in these assays?
PP1 counter: 15; PP5 inh: 4; CSC inhib: 29; Calb FLC: -5; ALR inh: 99*

How did O=C(CCl)Nc1ccc(N2CCCCCC2)cc1 do in these assays?
PP1 counter: 2; PP5 inh: 0; CSC inhib: 18; Calb FLC: 1; ALR inh: 99*

What do the screens show for `Cc1ccc(O)c(NS(=O)(=O)c2cccc3nsnc23)c1`?
PP1 counter: -2; PP5 inh: 3; CSC inhib: -12; Calb FLC: -11; ALR inh: -4

What do the screens show for `CCOC(=O)N1CCN(C(=O)CSCC(=O)Nc2nc(-c3ccc4c(c3)OCO4)cs2)CC1`?
PP1 counter: -2; PP5 inh: 2; ALR inh: 99*

What do the screens show for `Cn1cc(C(c2ccccc2OCC(=O)O)c2cn(C)c3ccccc23)c2ccccc21`?
PP1 counter: 8; PP5 inh: 4; CSC inhib: 21; Calb FLC: 68; ALR inh: 99*

Results for N#Cc1c(-c2ccc(Cl)cc2)cc(-c2ccccc2)nc1SCC(=O)O ?
PP1 counter: 13; PP5 inh: 5; CSC inhib: 32; Calb FLC: 88*; ALR inh: 42
